14 compounds from PubChem BioAssay (NCI) can be followed below.

Each structure is given as a SMILES string. Where “and” joins values, the source holds several entries; their conditions need not be identical. Equal values may be shown once. This is part of a sample that, as a whole, favours compounds with a hit. Of some 83,000 tested, about 20% had one in any assay.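 Values shown are percent growth following 48 h exposure of cells in 96-well plates to a single concentration of compound; below 10 was considered active.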 Calls of active or inactive are those of the source.

Common to all, as to assay: NCI-60 one-dose screen, 48 h (100 = growth as untreated, 0 = no growth, -100 = all killed)
The test system of assay [1] is T-47D breast. The settings on record: 10 µM unless noted.
In assay [2] the test system is BT-549 breast. To be noted: 10 µM unless noted.
In assay [3] the test system is MDA-MB-435 melanoma. To be noted: 10 µM unless noted.
Assay [4] relates to SW-620 colon. To be noted: 10 µM unless noted.
In assay [5] the test system is MCF7 breast.
Assay [6] relates to HCT-116 colon. To be noted: 10 µM unless noted.
Assay [7] concerns HCC-2998 colon. To be noted: 10 µM unless noted.
Assay [8] concerns KM12 colon. The settings on record: 10 µM unless noted.

For `O=C(CC1(O)C(=O)Nc2c(Cl)ccc(Cl)c21)c1ccc(Cl)cc1Cl` (centres undefined), the growth in assay [1] is 75.5% (inactive); in assay [2], 90.2% (inactive); in assay [3] it was 91.6% (inactive); in assay [4], 105% (inactive); in assay [5] (10 µM), 91.6% (inactive); in assay [6], 89.9% (inactive). Besides, the growth in assay [7] is 110% (inactive); in assay [8], 102% (inactive).

Consider `Nc1nc(N)c2nc(CNc3ccc(C(=O)NC(CCC(=O)O)C(=O)O)cc3)cnc2n1` (centres undefined), for which the growth in assay [1] was 58% (inactive) and 55.5% (inactive); in assay [2], 45.3% (inactive) and 45.4% (inactive); in assay [3], 35.8% (inactive) and 24.4% (inactive); in assay [4], 27.6% (inactive) and 55.3% (inactive); in assay [5] (10 µM), 18% (inactive) and 16.3% (inactive); in assay [6], 21.2% (inactive) and 10.3% (inactive). The growth in assay [7] was 16.6% (inactive) and 3.42% (active); in assay [8], 38.7% (inactive) and 30.8% (inactive).

Regarding `CC1OC2CC(=O)OC2C2=C1C(=O)c1c(O)cccc1C2=O` (centres undefined), the growth was -30.1% (active) in assay [1]; -98.5% (active) in assay [2]; -68% (active) in assay [3]; -76.4% (active) in assay [4]; -45.2% (active) in assay [5] (10 µM); -97.8% (active) in assay [6]. For the same compound, the growth is -97.4% (active) in assay [7] and 24.7% (inactive) in assay [8].

Regarding `COC(=O)c1nc(=S)[nH]c(C(=O)OC)c1C(=O)c1ccc2ccccc2c1`, the growth in assay [1] was 86.5% (inactive); in assay [2] it was 131% (inactive); in assay [3], 104% (inactive); in assay [4], 101% (inactive); in assay [5] (10 µM), 94.4% (inactive); in assay [6] it was 107% (inactive). Also, the growth in assay [7] is 113% (inactive); in assay [8], 107% (inactive).

In the case of `COc1cc(NS(C)(=O)=O)ccc1Nc1c2ccccc2nc2ccccc12`, the growth in assay [1] was 23.1% [2.5 µM] (inactive); in assay [2], 20.2% [2.5 µM] (inactive); in assay [3], 64.1% [2.5 µM] (inactive); in assay [4], 41.5% [2.5 µM] (inactive); in assay [5] (2.5 µM) it was 32.5% (inactive); in assay [5] (10 µM) it was 22.5% (inactive) [middle of 4 runs]. For the same compound, the growth in assay [5] (250 µM) is -69.8% (active) and -100% (active); in assay [6] it was 31% [2.5 µM] (inactive); in assay [7], -44.3% [2.5 µM] (active); in assay [8], 48.6% [2.5 µM] (inactive).

Take `O=C(Oc1cccc2cccnc12)c1ccccc1`: the growth in assay [1] is 38.6% (inactive) and 95.2% (inactive); in assay [2], 101% (inactive) and 107% (inactive); in assay [3], 88% (inactive); in assay [4] it was 49.7% (inactive) and 104% (inactive); in assay [5] (10 µM), 55.1% (inactive) and 102% (inactive); in assay [6] it was 32.8% (inactive) and 102% (inactive). The growth is 108% (inactive) and 104% (inactive) in assay [7]; 101% (inactive) and 104% (inactive) in assay [8].

On to `Cc1ccnc2c1ccc1c(C)ccnc12`, for which the growth in assay [1] is 6.3% (active); in assay [2] it was 23.2% (inactive); in assay [3] it was 32% (inactive); in assay [4], 30.2% (inactive); in assay [5] (10 µM), 13.9% (inactive); in assay [6], 13.7% (inactive). The values for the growth in assay [7] and in assay [8] were 51.3% (inactive) and 24.2% (inactive), respectively.

On to `O=C1N[C@H]2[C@H](CS[C@H]2CCCCC(=O)N(CCP(c2ccccc2)c2ccccc2)CCP(c2ccccc2)c2ccccc2)N1`, for which the growth was 74.8% (inactive) in assay [1]; 96.9% (inactive) in assay [2]; 96.1% (inactive) in assay [3]; 88.7% (inactive) in assay [4]; 20.9% (inactive) in assay [5] (10 µM); 35.5% (inactive) in assay [6]. The growth is 88.9% (inactive) in assay [7] and 59.9% (inactive) in assay [8].

With `CC(C)(C)CC(C)(C)c1ccc(OCCSC(=N)N)cc1`, the growth in assay [1] was 7.82% (active); in assay [2] it was 104% (inactive); in assay [3] it was 20.2% (inactive); in assay [4] it was -12.1% (active); in assay [5] (10 µM), 9.08% (active); in assay [6], -12.2% (active). Also, the growth in assay [7] was -16% (active); in assay [8], 32.8% (inactive).

Turning to `O=C(Nc1ccccc1)c1cc(Cl)ccc1O`, the growth in assay [1] was 23.4% (inactive); in assay [2], 57.5% (inactive); in assay [3] it was 39.3% (inactive); in assay [4], 63.3% (inactive); in assay [5] (10 µM), 81.9% (inactive); in assay [6], 51% (inactive). The growth is 89.1% (inactive) in assay [7] and 47% (inactive) in assay [8].

Take `S=C(NCCNC(=S)[S][Sn]([c]1ccccc1)([c]1ccccc1)[c]1ccccc1)[S][Sn]([c]1ccccc1)([c]1ccccc1)[c]1ccccc1`: the growth is -75.7% (active) in assay [1]; -78.8% (active) in assay [2]; -88% (active) in assay [3]; -97.5% (active) in assay [4]; -99.8% (active) in assay [5] (10 µM); -82.8% (active) in assay [6]. Moreover, the growth was -82.4% (active) in assay [7] and -99.4% (active) in assay [8].

Turning to `O=C1c2ccccc2C(=O)c2sc(Nc3cccc(Cl)c3)nc21`, the growth in assay [1] is 16% (inactive); in assay [2], 61.5% (inactive); in assay [3], -83.5% (active); in assay [4], -54.6% (active); in assay [5] (10 µM) it was -59% (active); in assay [6], -29.9% (active). Moreover, the growth in assay [7] is -34.3% (active); in assay [8] it was 24.6% (inactive).

`O=[N+]([O-])c1ccc2c(N=Nc3ccc4ccccc4c3O)c(O)cc(S(=O)(=O)O)c2c1`: the growth was 96.1% (inactive) in assay [1]; 92.4% (inactive) in assay [2]; 97% (inactive) in assay [3]; 92.2% (inactive) in assay [4]; 98.6% (inactive) in assay [5] (10 µM); 93.3% (inactive) in assay [6]. In addition, the results for the growth in assay [7] and in assay [8] were 94.4% (inactive) and 95.6% (inactive), respectively.

As to `Cc1cc(C(C)(CC(C)C)c2ccc(O)c(C)c2)ccc1O`, the growth in assay [1] was 86.8% (inactive); in assay [2] it was 109% (inactive); in assay [3] it was 94.1% (inactive); in assay [4] it was 117% (inactive); in assay [5] (10 µM), 115% (inactive); in assay [6], 93.9% (inactive). In addition, the growth in assay [7] is 103% (inactive); in assay [8], 107% (inactive).
